Screening results as filed in PubChem.
Rows were chosen to be rich in hits. Some 4% of all compounds tested hit in one or more screens of this group.
PAX8 inh HTS – lowers PAX8-driven luciferase in RMG-I cells. RMG-I TPO-luciferase reporter, SteadyGlo, 24 h. inhibition, % at 12.6 µM. 360,000 compounds, 1.2% hits. AID 652154;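 active = mean replicate inhibition at least 60% with every replicate also reaching 60%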;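 also: luciferase light reporting Pax8 driven TPO promoter activity; plate controls were median of neutral control wells for no effect and mitoxantrone controls for full effect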
esBAF inh – blocks esBAF chromatin remodeling in mouse ES cells. Bmi1-luciferase knock-in reporter, 24 h; 100% = twice the neutral-well signal. reporter increase, % at 12.5 µM. 350,000 compounds, 2% hits; in the data active = activation above about 40%;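 also: 0% = median of the plate's neutral control wells and 100% = double that signal; a rise in the Bmi1 reporter signal indicates esBAF inhibition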
Wnt bcat act – Wnt/beta-catenin pathway activation; Wnt/beta-catenin reporter cell assay, activator, plate reader; activation, % at 9.35 µM; 300,000 compounds, 1.2% hits; in the data active = activation above about 30%, passing the limit was not always enough;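 also: 0% = neutral control wells and 100% = positive control wells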
EWS-Fli block – inhibitors of EWS/Fli oncoprotein transcriptional activity; A673 NR0B1-luciferase reporter, viability-normalised; inhibition, % at 12.6 µM; 350,000 compounds, 0.67% hits; AID 651661;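 active = mean inhibition of at least 50% after viability correction, with every replicate also passing that limit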;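 also: firefly luciferase signal divided by Alamar Blue viability fluorescence both relative to DMSO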
TRPM1 prom inh – reduces MITF-dependent TRPM1 promoter luciferase signal. SK-MEL-5 TRPM1 promoter luciferase, 24 h. inhibition, % at 12.5 µM. 330,000 compounds, 0.83% hits. AID 488899;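 active = mean inhibition across replicates of 60% or more, whatever share of single replicates reaches that level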
MITF TRPM1 HTS – MITF TRPM1 promoter activation in melanoma cells; SK-MEL-5 TRPM1-promoter luciferase, 24 h; % of positive control, neutral wells = 0; 300,000 compounds, 0.75% hits; AID 588334; activation, % at 12.5 µM;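 active = mean activation of at least 80% with every replicate also reaching 80%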;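 also: 0% = neutral control wells and 100% = parthenolide positive control wells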
An asterisk follows results filed as active; ? = inconclusive; nt = no result given.

SMILES	PAX8 inh HTS	esBAF inh	Wnt bcat act	EWS-Fli block	TRPM1 prom inh	MITF TRPM1 HTS
COc1cccc(S(=O)(=O)Nc2ccc3c(c2)[C@@H]2C[C@@H](CC(=O)NCc4ccccc4F)O[C@@H](CO)[C@@H]2O3)c1	68*	-10	nt	-13	nt	nt
COc1ccc(/C=N/NC(=O)c2cccc(Br)c2)cc1CSc1ccccn1	nt	nt	nt	nt	-7	2
CCCNC(=O)Nc1cccc(C(=O)OC)c1	-15	nt	34*	-32	-1	5
COc1ccc(NC(=O)N(C)C[C@@H]2OCCCC[C@H](C)Oc3ccc(NC(=O)CCC(F)(F)F)cc3C(=O)N([C@H](C)CO)C[C@H]2C)cc1	-9	4	nt	0	nt	nt
COc1ccc(C(=O)Nc2nc3ccccc3s2)c(OC)c1	106*	-85	-9	91*	84*	nt
CN(C)C(=O)c1cccc(-c2ccc([C@@H]3[C@@H](CO)N4CCCCN(C(=O)C5CCCC5)C[C@@H]34)cc2)c1	8	nt	nt	-16	nt	nt
Oc1ccc(COCc2ccccc2)c2cccnc12	nt	60*	1	nt	23	-25
CCOC(=O)c1cccc(NC(=O)c2cc3ccccc3o2)c1	-79	46*	7	84*	-24	nt
CCCCCOc1ccc(NC(=O)C(=O)NCCCn2ccnc2)cc1	77*	6	-8	nt	9	nt
Brc1ccc(-c2csc(N/N=C/c3ccco3)n2)cc1	37	?	38*	-90	-57	56
CC1=C2[C@@H](c3ccccc3)OB(O)C[C@@H]2[C@@H]2C(=O)N(Cc3ccccc3)C(=O)[C@@H]2C1	7	nt	nt	-6	nt	nt
Clc1cccc(CNc2ccn3nc(-c4cccc(Cl)c4)cc3n2)c1	-100	58*	-3	-88	nt	nt
Cc1ccc(C(=O)CSc2nnc(N)s2)c(C)c1	-122	61*	14	-35	-82	87*
Cc1ccccc1NC(=O)C(=O)Nc1ccccc1C	-188	45*	27	-59	-37	43
CCCC#Cc1ccc2c(c1)O[C@@H](CN(C)C(=O)NC(C)C)[C@@H](C)CN([C@@H](C)CO)S2(=O)=O	nt	-2	nt	-3	nt	nt
CCc1ccc(NC(=O)c2cnn3ccccc23)cc1	82*	-77	-3	71*	51	-49
COc1ccccc1C(=O)NNC(=S)NC(=O)c1cc(OC)c(OC)c(OC)c1	63*	nt	-1	22	30	-29
O=C(Nc1cnc2ccccc2c1)N1CCOCC1	nt	nt	nt	nt	-24	27
COc1ccc2c(C)cc(SCC(=O)NC3CCCC3)nc2c1	16	-1	-1	-1	21	-20
COc1ccc2c3c(n(C)c2c1)[C@H](CO)N(CC1CC1)CC31CCN(C(=O)c2ccc3c(c2)OCO3)CC1	nt	nt	nt	9	nt	nt
O=C(NCC1CC1)[C@H]1[C@H](CO)[C@H]2Cn3c(ccc(-c4cccnc4)c3=O)[C@H]2N1Cc1cocn1	-9	-2	nt	-6	nt	nt
COc1ccccc1-c1cnc2c(c1)C(=O)N([C@H](C)CO)C[C@H](C)[C@@H](CN(C)C(C)=O)O2	nt	-4	nt	-15	nt	nt
Cc1ccc(N(C)S(=O)(=O)c2ccc(-c3cc(C)no3)s2)cc1	26	4	-5	54*	27	-28
Cc1ccc(S(=O)(=O)Nc2ccc3c(c2)C(=O)N([C@@H](C)CO)C[C@H](C)[C@H](CN(C)C)OCCCC[C@H](C)O3)cc1	8	1	nt	0	nt	nt
Cc1cccc(OCc2nc(-c3nonc3N)no2)c1C	-167	?	62*	nt	-85	?
SMILES	PAX8 inh HTS	esBAF inh	Wnt bcat act	EWS-Fli block	TRPM1 prom inh	MITF TRPM1 HTS
Cc1nc2c(C)c(C)c(C)c(C)c2nc1C	12	nt	-2	-4	nt	nt
C[C@H](CO)N1C[C@H](C)[C@H](CN(C)Cc2ccccc2)OCCCC[C@H](C)Oc2ccc(NC(=O)Nc3ccc(C(F)(F)F)cc3)cc2C1=O	115*	3	nt	-3	nt	nt
CCNC(=O)[C@@H]1[C@@H](CO)[C@@H]2Cn3c(ccc(-c4cccc(C(=O)N(C)C)c4)c3=O)[C@H]1N2	nt	nt	nt	-2	nt	nt
COc1ccccc1/C=C/C(=O)/C=C/c1ccccc1O	43	29	-18	43	66*	-66
CN1CCN(/N=C/c2ccc(N(c3ccccc3)c3ccccc3)cc2)CC1	23	-1	0	18	-16	13
COc1ccc(NC(=O)C[C@H]2C(=O)N(c3ccc(OC)cc3)C[C@@H]2C)cc1	101*	4	-2	0	nt	nt
CCCNC(=O)C[C@@H]1CC[C@@H]2[C@H](COC[C@H](O)CN2C(=O)Nc2ccc3c(c2)OCO3)O1	-76	31	nt	-71	nt	nt
